Experimental data published in PubChem BioAssay AID540276 (National Center for Advancing Translational Sciences (NCATS), 2011).
Several values for one entry are separate records, joined by “and”; a condition that tells them apart may be missing. Equal entries are not always repeated. The whole screen tested about 300,000 compounds, of which about 5,400 (1.8%) were called active. Roughly 28% stayed inconclusive and do not appear here. This is one part of a sample in which actives are shown more often than they occur. A number with no mark means an inactive call. Calls come from the whole dose curve; tested in HEK293 cells. Non-standard residues stand in square brackets, D forms with d. Residues, ends and D or L forms follow the SMILES beside them. ξ: configuration not given here. Ac5c = NC1(C(=O)O)CCCC1; ξS = NC(CO)C(=O)O

Assay: qHTS for inhibitors of binding or entry into cells for Marburg Virus
Conditions: Marburg virus pseudotyped entry inhibition, cell reporter; series mostly up to 37.8 µM; activity change, negative = inhibition: at the top concentration
% is set by controls: 0 for no effect and ±100 for the full control effect; potency is the fitted concentration of half-maximal effect.

SMILES | activity change, negative = inhibition | Potency
C/C(=N\NC(=O)C1(C)CC1(Br)Br)c1ccc(C)cc1C (centres undefined) | -12.7% | –
CC(=O)c1ccc(NC(=O)C(C)OC(=O)c2ccc(NS(=O)(=O)c3ccc4[nH]c(=O)[nH]c4c3)cc2)cc1 (centres undefined) | 6.38% | –
CC[C@]12c3[nH]c4ccc(Cl)cc4c3CCN1C(=O)[C@@H](CC(=O)NCCCOC)C[C@@H]2C(=O)N1CCN(C(=O)c2ccco2)CC1 | -1.78% | –
CN(CC(=O)NCc1cccnc1)S(=O)(=O)c1cc(Cl)ccc1Cl | -29.2% | –
CCCN1CCN(C(=O)CCCNC(=O)c2ccc(Cl)cc2)CC1 | -21.4% [at 46.1 µM] | –
CCOc1ccc(C2c3[nH]c4ccccc4c3CCN2Cc2cccn2-c2ncccn2)cc1 (centres undefined) | – | 3.16 µM (active)
Oc1cccc(C2c3[nH]c4ccccc4c3CCN2Cc2cnn(-c3ccccc3)c2)c1 (centres undefined) | -8.18% [at 46.1 µM] | –
COc1ccc(NS(=O)(=O)c2ccc(Oc3c(C#N)cccc3C#N)cc2)cc1 | – | 2.82 µM (active)
COc1ccc(CCNC(=O)CSc2nc3[nH]ncc3c(=O)n2-c2cccc(C(F)(F)F)c2)cc1OC | 16.5% [at 46.1 µM] | –
COC(=O)NC1(C(F)(F)F)NC(=O)N(C2CCCCC2)C1=O (centres undefined) | 0.437% | –
CCCC(O)(c1ccccc1)C(c1ccccc1)c1ccccn1 (centres undefined) | -15.5% [at 46.1 µM] | –
COc1cc(C=NNC(=O)c2cccnc2)ccc1OC(=O)c1ccccc1F | 0.992% | –
Cc1ccc2[nH]c(=O)c(CC=C(Cl)Cl)c(C)c2c1 | 7.58% [at 46.1 µM] | –
Cc1cccc(-n2c(SCC(N)=O)nc3c(c2=O)C2(CCCCC2)Cc2ccccc2-3)c1 | – | 4.47 µM (active)
Cc1ccc(C(c2nnnn2C(C)(C)C)N2CCc3ccccc3C2)cc1 (centres undefined) | -6.55% | –
CCN(CC)CCNc1ccc(Cl)cc1[N+](=O)[O-] | 2.68% | –
CCc1nnc(NC(=O)C2CCN(C(=O)c3ccccc3C)CC2)s1 | 4.28% | –
Cc1ccc(C(=O)NNC(=O)c2ccncc2)cc1S(=O)(=O)N1CCCCC1 | -0.132% | –
CC(NC(=O)Cn1cc(C(F)(F)F)cc(Cl)c1=O)c1ccccc1 (centres undefined) | 12.4% [at 46.1 µM] | –
CCC(=O)N(Cc1cc2cc(OC)ccc2[nH]c1=O)c1ccccc1C | -17.6% [at 46.1 µM] | –
O=C(Cc1c[nH]c2ccccc12)OCCOC(=O)Cc1c[nH]c2ccccc12 | – | 18.3 µM (active)
CC(=O)c1ccc(S(=O)(=O)Nc2ccc(-c3ccc4nncn4n3)cc2)cc1 | -15.7% | –
CC1CCN(C(=O)/C(=C\c2ccccc2)NC(=O)c2ccccc2)CC1 | -1.05% [at 46.1 µM] | –
Cn1c(=O)[nH]c2c(c(C(=O)O)nn2C)c1=O | -0.0312% [at 46.1 µM] | –
COc1ccc(-c2csc3ncnc(N4CCN(S(=O)(=O)c5ccccc5C#N)CC4)c23)cc1 | -3.55% | –

SMILES | activity change, negative = inhibition | Potency
CC(=O)OCC(=O)C1(O)CCC2C3CC(C)C4=CC(=O)CCC4(C)C3C(O)CC21C (centres undefined) | -12.6% [at 46.1 µM] | –
O=C(CC(O)(C(F)(F)F)C(F)(F)F)Nc1ccc(Cl)c(Cl)c1 | – | 3.26 µM (active)
COc1ccc(OC[C@H]2CN3[C@@H](CC[C@@H](C)[C@@H]3c3ccc(Br)cc3)C(=O)O2)cc1 | -7.49% [at 14.2 µM] | –
Cc1nc2cc3c(cc2s1)OCO3 | 23.4% | –
C=CCNC(=O)C1CC2c3ccccc3C1c1ccccc12 (centres undefined) | 1.85% | –
CCNC(=O)CCc1nc(-c2ccc(C(C)(C)C)cc2)no1 | – | 8.91 µM (active)
O=C(c1ccc(NS(=O)(=O)c2ccc3[nH]c(=O)[nH]c3c2)cc1)N1CCCCC1 | -1.17% | –
CSc1ncc(C(=O)Nc2ccc(C)cc2C)c(C)n1 | -15.4% [at 46.1 µM] | –
CC1CN(CCCOc2ccccc2-c2ccccc2)CC(C)O1 (centres undefined) | -9.52% [at 46.1 µM] | –
Cc1ccc(C)c(NC(=O)C(c2ccccc2)N2CCN(CC(=O)NC3CC3)CC2)c1 (centres undefined) | 23.5% | –
Cn1c(=O)c2c(O)c(C=NCC3CCCCC3)c(=O)n(C)c2n(C)c1=O | 4.39% [at 46.1 µM] | –
O=C(NNC(=O)C(O)c1ccccc1)NC1CCCCC1 (centres undefined) | 15.9% [at 46.1 µM] | –
O=C(NNc1c2ccccc2nc2ccccc12)c1cc2ccccc2cc1O | – | 3.16 µM (active)
C/C(=C\C(=O)c1ccc(Br)cc1)N1CCCCC1 | 2.93% | –
Cc1cc(C(F)(F)F)nc(SCC(=O)Nc2nccs2)n1 | -18.3% [at 46.1 µM] | –
Cc1ccc(CN2CCNC(=O)C2CC(=O)NCc2csc(C(C)C)n2)cc1 (centres undefined) | 10.2% | –
CC(=O)Nc1ccc(S(=O)(=O)NCC(=O)OCC(=O)c2ccc[nH]2)cc1 | -2.18% | –
CN1CCN(c2ccc([N+](=O)[O-])c(Sc3nc4ccccc4[nH]3)c2)CC1 | -23.4% | –
CNCC[C@H](Oc1ccc(C(F)(F)F)cc1)c1ccccc1 | – | 10.3 µM (active) and 7.08 µM (active)
O=C(NCc1nnc(SCC(=O)N2CCCCCC2)o1)c1ccc(F)cc1 | -7.97% | –
CCOc1ccc(C2NC(=S)NC3=C2CCc2ccccc23)cc1 (centres undefined) | – | 7.94 µM (active)
COc1cc(/C=C2/C(=O)NN(c3ccc(F)cc3)C2=O)cc([N+](=O)[O-])c1O | – | 3.55 µM (active)
Cc1ccc(NS(=O)(=O)c2cccs2)cc1S(=O)(=O)N1CCCCCC1 | – | 10 µM (active)
O=C(c1ccc(S(=O)(=O)N2CCCC2)cc1)N1CCN(c2ccccc2F)CC1 | – | inactive
Cc1ccc(-c2csc(C(C#N)=C(O)CN3CCN(C(=O)c4ccco4)CC3)n2)cc1 | -0.39% [at 46.1 µM] | –

SMILES | activity change, negative = inhibition | Potency
COc1cc(C(=O)Nn2c(CC(C)C)nc3ccccc3c2=O)cc(OC)c1OC | -6.04% | –
Cc1ccc(/C=N/NC(=O)C2=NNC(c3ccccc3)(c3ccccc3)C2)c(O)c1 | – | 8.91 µM (active)
CCN1CCc2c(C#N)c(NCc3ccccc3)nc(NCCO)c2C1 | -3.87% | –
CCOc1ccc(C(C)=O)cc1COC(=O)CNC(=O)c1cccs1 | 19.3% | –
O=C(c1cnn(-c2ccc(Cl)cc2)c1)c1ccccc1O | – | 3.55 µM (active)
c1ccc2cc(OCCN3CCCC3)ccc2c1 | -7.89% | –
CNC(=O)C1CC(=O)N(c2ccc(OCC(=O)Nc3ccccc3C)cc2)C1 (centres undefined) | 5.17% | –
COCCn1nnnc1C(c1cc2ccc(OC)cc2[nH]c1=O)N1CCc2ccccc2C1 (centres undefined) | -18.3% | –
CN(C)c1ccc(CNC2C3CC4CC(C3)CC2C4)cc1 (centres undefined) | – | 14.6 µM (active)
CCOC(=O)N(Cc1ccccc1)C1CC1 | -15.5% | –
CC12CCC(=O)N1C(C(=O)NCCN1C(=O)S/C(=C\c3ccccc3F)C1=O)CS2 (centres undefined) | -7.17% [at 46.1 µM] | –
O=C(Nc1c2c(nc3ccccc13)CCCC2)c1ccccc1Br | -4.15% [at 46.1 µM] | –
Cc1c(Cl)c([N+](=O)[O-])nn1CC(=O)NCCCN1CCOCC1 | -0.45% [at 46.1 µM] | –
CCCc1ccc(-c2csc(NC(=O)Cc3cccs3)n2)cc1 | -11.2% | –
CN(C(=O)CCNC(=O)Cn1ccc2ccccc2c1=O)c1ccc(Br)cc1 | 23.6% [at 46.1 µM] | –
C=CCn1c(=O)n(C)c2c(=O)n(C)c(=O)n(C)c21 | 5.71% [at 46.1 µM] | –
O=C(Cc1ccc(NC(=O)C2CCCN(C(=O)CCc3ccccc3)C2)cc1)Nc1ccc(C(=O)N2CCOCC2)cc1 (centres undefined) | -0.35% | –
CCn1cc(CN2CCC(C(=O)Nc3cccc(-c4cccc(Cl)c4)c3)CC2)cn1 | – | 12.6 µM (active)
COc1ccc(Cl)cc1NC(=O)COC(=O)c1ccc(Br)o1 | 4.51% [at 46.1 µM] | –
COc1cc(/C=N/NC(=O)c2ccc(N3CCCC3=O)cc2)ccc1O | -7.56% | –
COc1ccccc1CNC(=O)[C@@H]1CCCN1C(=O)[C@@H]1Cc2ccccc2CN1C(=O)OC(C)(C)C | -17.4% [at 46.1 µM] | –
COc1ccc(S(=O)(=O)NCc2cccnc2)cc1NC(=O)c1ccc(C)cc1 | 3.55% | –
COc1ccc(CCNC(=O)C(=O)NCC2OCCN2S(=O)(=O)c2cccs2)cc1OC (centres undefined) | 21.7% | –
CCc1ccccc1NC(=O)NCCN1CCCCC1 | -22.9% [at 46.1 µM] | –
Cc1cccc(N(C)C(=O)c2cc3c(=O)[nH]c4ccc(C)cc4c3s2)c1 | – | 3.55 µM (active)

SMILES | activity change, negative = inhibition | Potency
O=C(CSc1nnc(N2CCOCC2)n1-c1cccc(F)c1)N1CCN(c2ccccn2)CC1 | -2.18% | –
COc1cc(OC)cc(C(=O)Nc2nnc(SCC(=O)NCC3CCCO3)s2)c1 (centres undefined) | 29.5% | –
Cc1csc(SCC(=O)Nc2sccc2C#N)n1 | – | 4.47 µM (active)
CC(CN1CCCCC1)c1ccccc1 (centres undefined) | 13.2% | –
CCN(c1ccccc1)S(=O)(=O)c1cc(C(=O)NCc2ccccn2)ccc1C | 13.3% | –
COc1ccc(S(=O)(=O)Nc2ccc(S(=O)(=O)N3CCCCC3)cc2)cc1OC | -2.04% | –
COc1ccc2nc(/N=C(\N)NC(=O)Nc3ccccc3)nc(C)c2c1 | -30.2% | –
COc1ccccc1NC(=O)C(C)OC(=O)c1ccc(-n2cnnn2)cc1 (centres undefined) | -12% [at 46.1 µM] | –
Cc1cccnc1CCNC(=O)C1CCC(=O)N(Cc2cccc(F)c2)C1 (centres undefined) | 5.71% | –
O=C(CCCCCNC(=O)c1ccccc1)N/N=C/c1ccccc1 | 6.54% [at 46.1 µM] | –
COc1ccc(-c2nn(-c3ccccc3)cc2/C=N/Nc2ccccn2)cc1OC | – | 13 µM (active)
CC1CN(CCOc2ccccc2[N+](=O)[O-])CC(C)O1 (centres undefined) | -16.6% [at 46.1 µM] | –
CC(=O)OC(C(=O)NC1CCCCC1)c1ccccc1 (centres undefined) | 5.06% [at 46.1 µM] | –
Cc1cccnc1CC(C)NC(=O)c1cc(COc2cncc(Cl)c2)on1 (centres undefined) | -5.56% [at 46.1 µM] | –
Cc1nc2ccc(N)nc2nc1C | 19.2% | –
CCOC(=O)C(CO)NC(=O)C1(NC(C)=O)CCCC1 (centres undefined) (Ac-[Ac5c]-[ξS]-OEt) | 6.4% [at 46.1 µM] | –
Cc1ccc(C(=O)OCC(=O)N2CCCCCC2)cc1S(=O)(=O)N1CCOCC1 | 4.19% | –
Cc1ccc(S(=O)(=O)c2cc3c(=O)n4cccc(C)c4nc3n(CCc3ccccc3)c2=N)cc1C | 1.23% | –
CCOC(=O)N/N=C1\C[C@@H](O)[C@@H](O)[C@@H]2[C@@H]3C(=O)N(C4CCCCC4)C(=O)[C@@H]3CC[C@@H]12 | 19.7% [at 14.2 µM] | –
COc1cc2[nH]c(=S)n(Cc3ccc(C)o3)c(=O)c2cc1OC | -7.92% | –
COCCn1c(C)cc(C2=NNC(=Nc3ccc(F)cc3)SC2)c1C | -22.1% | –
COc1ccc(S(=O)(=O)N2CCN(CC(=O)N3c4ccccc4CC3C)CC2)cc1OC (centres undefined) | 1.43% | –
OC1CCCN(c2ncnc3c2nnn3Cc2c(F)cccc2Cl)C1 (centres undefined) | – | 10 µM (active)
CCOc1ccccc1-c1nc(CN2CCC(C(=O)N3CCOCC3)CC2)c(C)o1 | -1.45% | –
